EPAC2 ag = agonists of human EPAC2 (RAPGEF4); 0.079% of 360,000 active; Potency, µM (doses to about 154 µM), inactives show top-dose activation, actives largely listed as activators; Q8WZA2; EPAC2 activation, biochemical qHTS; response scale: 100% = 6.5 mM cAMP response; AID 720711; note: nearly all actives have a fitted effect of over 50% in size
Target sequence (Q8WZA2 whole entry, looked up): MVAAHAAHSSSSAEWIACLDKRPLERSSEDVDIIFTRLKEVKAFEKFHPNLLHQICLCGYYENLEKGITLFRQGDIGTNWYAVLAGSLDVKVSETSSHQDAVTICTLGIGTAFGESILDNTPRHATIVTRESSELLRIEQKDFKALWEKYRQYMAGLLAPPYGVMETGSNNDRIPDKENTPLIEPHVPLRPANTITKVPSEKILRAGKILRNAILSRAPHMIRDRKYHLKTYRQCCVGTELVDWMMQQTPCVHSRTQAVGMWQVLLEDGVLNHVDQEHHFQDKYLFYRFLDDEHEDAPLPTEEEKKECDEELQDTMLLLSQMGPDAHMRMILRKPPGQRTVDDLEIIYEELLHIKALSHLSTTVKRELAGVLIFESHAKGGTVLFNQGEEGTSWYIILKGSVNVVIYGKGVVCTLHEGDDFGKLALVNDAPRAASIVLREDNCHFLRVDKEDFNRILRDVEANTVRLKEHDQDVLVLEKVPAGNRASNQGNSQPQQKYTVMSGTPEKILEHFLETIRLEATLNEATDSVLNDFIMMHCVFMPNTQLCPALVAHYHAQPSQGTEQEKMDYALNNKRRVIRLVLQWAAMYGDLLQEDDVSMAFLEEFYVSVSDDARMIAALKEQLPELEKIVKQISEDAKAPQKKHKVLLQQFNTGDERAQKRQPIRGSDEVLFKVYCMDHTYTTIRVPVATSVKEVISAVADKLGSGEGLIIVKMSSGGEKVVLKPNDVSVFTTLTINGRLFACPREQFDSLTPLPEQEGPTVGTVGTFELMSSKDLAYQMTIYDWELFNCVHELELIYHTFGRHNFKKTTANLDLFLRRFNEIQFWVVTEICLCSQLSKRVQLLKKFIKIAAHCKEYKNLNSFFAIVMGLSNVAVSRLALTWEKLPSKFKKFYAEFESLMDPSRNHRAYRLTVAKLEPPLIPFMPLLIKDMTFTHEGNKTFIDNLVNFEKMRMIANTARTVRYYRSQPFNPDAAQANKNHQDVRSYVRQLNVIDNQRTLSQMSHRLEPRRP
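Each well held 100 nM EPAC2, 250 nM RAP1B-BODIPY-GDP and 50 uM GDP. Fluorescence, read at 5-min intervals to 30 min, was referenced to a 6.5 mM cAMP positive control.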
EPAC1 agonist = activates human EPAC1 exchange factor; AID 720707; Potency, µM (series often up to 154 µM), inactives show at the top dose activation, hits mostly activators; 0.073% of 360,000 active; O95398; EPAC1 agonist qHTS, biochemical assay; response scale: 100% = response to 6.5 mM cAMP; note: nearly all actives have a fitted effect of over 60% in size
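Nucleotide exchange by EPAC1 (100 nM) on Rap1B–BODIPY-GDP (250 nM) in the presence of 50 uM GDP is tracked fluorescently at 480/540 nm over 30 min. Signals are normalized to a 6.5 mM cAMP control.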
EPAC1 antagonist = blocks human EPAC1 exchange factor; O95398; EPAC1 GEF assay, Rap1b-BODIPY-GDP exchange fluorescence; Potency, µM (series often up to 115 µM), without a hit: at the highest dose activity change, negative = inhibition, usual class: inhibitors; 0.14% of 360,000 active;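 note: plate controls were vehicle for no effect and positive control for full effect; nearly all actives have a fitted effect of over 50% in size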
EPAC2 antag = antagonists of human EPAC2 | Q8WZA2 | EPAC2 GEF exchange of Rap1B-BODIPY-GDP, fluorescence | Potency, µM (titrated, usually from 114 µM), inactives show at the top dose activity, negative = inhibition, actives largely listed as inhibitors | 0.18% of 360,000 active | AID 720708; note: % is set by controls: 0 for no effect and ±100 for the full control effect; nearly all actives have a fitted effect of over 45% in size
The depositor's hits bear a star; [ ] = another dose, or the depositor's remark. A selection: hits, their analogues and other compounds. The true share with any hit is near 0.38%. Calls come from the whole dose curve; as a rule, active = well fitted curve in the direction sought with a large enough effect; inconclusive = small, poorly fitted or top-dose-only effect, or another doubt; inactive = no such curve, though single readings can be large; an effect the other way counts as inactive or inconclusive. Potency is the fitted concentration of half-maximal effect.

Results for Nc1nc2ccc(Cl)cc2cc1C(=O)NCc1ccc(Oc2ccccc2)cc1 ?
EPAC2 ag: 4%; EPAC1 agonist: -4%; EPAC1 antagonist: -27%; EPAC2 antag: 10%

What do the screens show for `CC(=O)Nc1ccc(C=NNc2ccc([N+](=O)[O-])cc2S(=O)(=O)Nc2ccccc2C(=O)O)cc1`?
EPAC2 ag: 0%; EPAC1 agonist: -2%; EPAC1 antagonist: inconclusive; EPAC2 antag: inconclusive

Results for COc1ccc(NC(=O)CSc2nc3sc4c(c3c(=O)n2-c2ccc(OC)cc2)CCN(C)C4)cc1 ?
EPAC2 ag: inconclusive; EPAC1 agonist: 6%; EPAC1 antagonist: -6%; EPAC2 antag: 71µM*

Results for CC1CCc2c(sc3nc(SCC(=O)O)n(-c4ccccc4)c(=O)c23)C1 (stereo not drawn) ?
EPAC2 ag: -2%; EPAC1 agonist: inconclusive; EPAC1 antagonist: 89µM*; EPAC2 antag: -14%

How did CC[C@]1(C(=O)OC)[C@H]2C(=O)N(C)C(=O)[C@H]2[C@H]2CN=C(SCc3ccc(OC)cc3)N21 do in these assays?
EPAC2 ag: 4%; EPAC1 agonist: -29%; EPAC1 antagonist: inconclusive; EPAC2 antag: 10%

Results for Nc1nc2c(nc(Br)n2[C@@H]2O[C@@H]3COP(=O)(O)O[C@H]3[C@H]2O)c(=O)[nH]1 ?
EPAC2 ag: 16%; EPAC1 agonist: 12%; EPAC1 antagonist: -13%; EPAC2 antag: 17%

How did Cc1ccc2oc(=O)n(Cc3ccc(OC(C)C)cc3)c2c1 do in these assays?
EPAC2 ag: 8%; EPAC1 agonist: -13%; EPAC1 antagonist: -9%; EPAC2 antag: inconclusive

How did CCOc1ccccc1NC(=O)Nc1ccc2c(c1)OCO2 do in these assays?
EPAC2 ag: 10%; EPAC1 agonist: -6%; EPAC1 antagonist: -3%; EPAC2 antag: -5%

How did Cc1ccc(S(=O)(=O)Oc2cccc(/C=N/n3cnnc3)c2)cc1 do in these assays?
EPAC2 ag: 5%; EPAC1 agonist: -2%; EPAC1 antagonist: 2%; EPAC2 antag: 3%

Results for Cc1ccc(C2CC(c3cccs3)=NN2C(=O)c2ccco2)o1 (stereo not drawn) ?
EPAC2 ag: 10%; EPAC1 agonist: 12%; EPAC1 antagonist: -13%; EPAC2 antag: 28µM*

How did CCCn1c(CN2CCN(C(=O)c3ccco3)CC2)nc2cc(S(=O)(=O)N(C)C)ccc21 do in these assays?
EPAC2 ag: 12%; EPAC1 agonist: 0%; EPAC1 antagonist: -8%; EPAC2 antag: -4%

How did O=C(N/N=C/c1ccc(F)cc1)c1cc(-c2ccco2)nc2ccccc12 do in these assays?
EPAC2 ag: -11%; EPAC1 agonist: 0%; EPAC1 antagonist: 79µM*; EPAC2 antag: 10%

How did COc1ccc2noc3c2c1C(=O)c1ccccc1-3 do in these assays?
EPAC2 ag: inconclusive; EPAC1 agonist: 100µM*; EPAC1 antagonist: inactive; EPAC2 antag: 456%

What do the screens show for `Oc1c(Br)cc(Br)cc1/C=N/Nc1ccc(Cl)nn1`?
EPAC2 ag: 4%; EPAC1 agonist: -9%; EPAC1 antagonist: -19%; EPAC2 antag: 1%

How did CCOC(=O)/C=C(\C)Sc1cc(=O)oc2ccccc12 do in these assays?
EPAC2 ag: 0%; EPAC1 agonist: 0%; EPAC1 antagonist: 0%; EPAC2 antag: 1%

How did O=C(N/N=C/c1ccc(OCc2ccccc2)cc1)c1ccncc1 do in these assays?
EPAC2 ag: 9%; EPAC1 agonist: -10%; EPAC1 antagonist: 0%; EPAC2 antag: -1%[57.1 µM]

What do the screens show for `O=C1C=CC(=O)c2c(O)c(N3CCN(CCO)CC3)c(Cl)c(O)c21`?
EPAC2 ag: 0%; EPAC1 agonist: -1%; EPAC1 antagonist: 14µM*; EPAC2 antag: inconclusive

How did Cc1ccc(S(=O)(=O)Nc2ccc3cc([N+](=O)[O-])ccc3c2[N+](=O)[O-])cc1 do in these assays?
EPAC2 ag: -5%; EPAC1 agonist: -2%; EPAC1 antagonist: 79µM*; EPAC2 antag: 50µM*

How did Cc1c2cc(O)c(=O)cc-2oc2cc(O)c(O)cc12 do in these assays?
EPAC2 ag: inactive; EPAC1 agonist: -276%; EPAC1 antagonist: 82%; EPAC2 antag: inconclusive

Results for N#CC(C#N)=C1C=C2C=C(N3CCCCCC3)CCC2CC1 (stereo not drawn) ?
EPAC2 ag: 89%; EPAC1 agonist: 94%; EPAC1 antagonist: 135%; EPAC2 antag: 239%[57.1 µM]

Results for O=C(O)C(Cc1ccccc1)N1C(=O)/C(=C/C=C/c2ccco2)SC1=S (stereo not drawn) ?
EPAC2 ag: 0%; EPAC1 agonist: 14%; EPAC1 antagonist: 89µM*; EPAC2 antag: -27%

What do the screens show for `CCCCCNC(=O)C(c1cc2ccccc2o1)n1c(=O)c(-c2ccco2)nc2ccccc21` (stereo not drawn)?
EPAC2 ag: -18%; EPAC1 agonist: -27%; EPAC1 antagonist: 56µM*; EPAC2 antag: inconclusive

Results for CC(C)(C)n1nnnc1C(c1ccccc1)N1CCN(c2ccccn2)CC1 (stereo not drawn) ?
EPAC2 ag: 2%; EPAC1 agonist: 4%; EPAC1 antagonist: -1%; EPAC2 antag: -6%

How did Cn1c(N)c(C(=O)CSc2nnc(-c3c[nH]c4ccccc34)n2C2CC2)c(=O)[nH]c1=O do in these assays?
EPAC2 ag: 63µM*; EPAC1 agonist: 10%; EPAC1 antagonist: inconclusive; EPAC2 antag: 50µM*

Results for O=C1c2cccc3cc([N+](=O)[O-])cc(c23)C(=O)N1/N=C/c1ccc(O)cc1O ?
EPAC2 ag: 0%; EPAC1 agonist: 5%; EPAC1 antagonist: 79µM*; EPAC2 antag: -2%

What do the screens show for `Cc1c(N/N=C(\C#N)C(=O)c2ccccc2)c(=O)n(-c2ccccc2)n1C`?
EPAC2 ag: -127%; EPAC1 agonist: -161%; EPAC1 antagonist: 0%; EPAC2 antag: 35%

How did Cc1ccc(S(=O)(=O)NN2C(=O)/C(=C/c3cccc(F)c3)SC2=S)cc1 do in these assays?
EPAC2 ag: -8%; EPAC1 agonist: -3%; EPAC1 antagonist: inconclusive; EPAC2 antag: 32µM*

Results for COc1cc2c(cc1OC)C(c1ccccc1)N(C(=O)c1ccco1)CC2 (stereo not drawn) ?
EPAC2 ag: 15%; EPAC1 agonist: -4%; EPAC1 antagonist: -30%; EPAC2 antag: 10µM*

What do the screens show for `CCOc1c(O)ccc(/C=C2\SC(=S)NC2=O)c1[N+](=O)[O-]`?
EPAC2 ag: 2%; EPAC1 agonist: -1%; EPAC1 antagonist: -21%; EPAC2 antag: 56µM*

How did COc1ccc(NC(C)=O)cc1S(=O)(=O)Nc1ccc(OCc2ccccc2)cc1 do in these assays?
EPAC2 ag: 12%; EPAC1 agonist: 14%; EPAC1 antagonist: -14%; EPAC2 antag: -14%

How did O=C(c1ccccc1)c1ccc(N2CCN(C(=O)c3ccc(F)cc3F)CC2)c(F)c1 do in these assays?
EPAC2 ag: 4%; EPAC1 agonist: 7%; EPAC1 antagonist: -9%; EPAC2 antag: -14%

How did CN(C)c1ccc(/C=C/C(=O)c2ccc3c(c2)OCO3)cc1 do in these assays?
EPAC2 ag: 100µM*; EPAC1 agonist: 63µM*; EPAC1 antagonist: 89%; EPAC2 antag: 59%
